The record followed here is PubChem BioAssay (EPA / NIEHS).

Records with an inconclusive call do not appear. Where a structure was tested more than once in an assay, its records may differ in their call. The source made the active and inactive calls. The calls were made as follows, unless noted: active = hit-call score of the fitted dose curve at least 0.9, where 1 is the maximum; inconclusive = response in the unintended direction; inactive = score below 0.9.

Test [1] concerns the target Cellular tumor antigen p53 (Homo sapiens) (UniProt P04637). As to the kind of experiment: TOX21_p53_BLA_p4_ratio: Tox21 HCT-116 p53 Agonism Beta-lactamase Assay, Ratio, Phase 4 (AID 2283601). In short, it runs like this: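 Signal is the blue/green (460nm/530nm) ratio of cleaved versus uncleaved CCF4-AM substrate, read after 2 h substrate loading. Cells were HCT116 carrying the p53-responsive beta-lactamase reporter, dosed 16 h at 37C, 5% CO2; CellTiter-Glo measured in parallel.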

The nature of test [2]: Tanguay_ZF_120hpf_MORT_legacy: (Legacy) Oregon State University Tanguay Lab 120 Hour Post-fertilization zebrafish Assay for Mortality (AID 2283633). In outline: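 Dechorionated Tropical 5D wild-type zebrafish embryos, one per well from 6 hpf, were statically exposed at 28C in the dark until 120 hpf (0.64% DMSO final). Mortality was scored as present/absent by brightfield microscopy, fitted positively versus DMSO.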

Test [3] is described as follows: Tanguay_ZF_120hpf_YSE_legacy: (Legacy) Oregon State University Tanguay Lab 120 Hour Post-fertilization zebrafish Assay for Yolk Sac Edema (AID 2283634). In outline: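 Tropical 5D wild-type embryos, dechorionated with pronase at 4 hpf, were exposed singly from 6 hpf to 120 hpf under static, sealed, dark conditions at 28C with 0.64% DMSO final. Yolk sac edema was scored present/absent by brightfield microscopy.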

The nature of test [4]: Tanguay_ZF_120hpf_AXIS_legacy: (Legacy) Oregon State University Tanguay Lab 120 Hour Post-fertilization zebrafish Assay for Body Axis Malformation (AID 2283635). In outline:
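Tropical 5D wild-type zebrafish embryos, dechorionated with pronase at 4 hpf, were placed singly in wells at 6 hpf and exposed statically to test chemical (0.64% DMSO final) at 28C until 120 hpf, then scored by brightfield for body axis defects.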

Test [5] is described as follows: Tanguay_ZF_120hpf_EYE_legacy: (Legacy) Oregon State University Tanguay Lab 120 Hour Post-fertilization zebrafish Assay for Eye Malformation (AID 2283636). In outline:
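Read-out is binary presence or absence of eye malformation, scored by brightfield microscopy at 120 hpf. Single larvae were exposed from 6 hpf in embryo medium containing 0.64% DMSO, with DMSO as baseline.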

A short description of test [6]: Tanguay_ZF_120hpf_SNOU_legacy: (Legacy) Oregon State University Tanguay Lab 120 Hour Post-fertilization zebrafish Assay for Snout Malformation (AID 2283637). In short, it runs like this:
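Snout malformation read as a yes/no call on brightfield images of 120 hpf larvae (Tropical 5D strain). Static exposure began at 6 hpf on dechorionated embryos in 0.64% DMSO, with gain of signal analysed versus DMSO controls.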

A short description of test [7]: Tanguay_ZF_120hpf_JAW_legacy: (Legacy) Oregon State University Tanguay Lab 120 Hour Post-fertilization zebrafish Assay for Jaw Malformation (AID 2283638). In outline: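 Tropical 5D wild-type embryos, dechorionated with pronase at 4 hpf, were placed singly per well at 6 hpf and statically exposed at 28C until 120 hpf (0.64% DMSO final). Jaw malformation scored as present/absent by brightfield microscopy at 120 hpf, analyzed relative to DMSO.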

A short description of test [8]: Tanguay_ZF_120hpf_OTIC_legacy: (Legacy) Oregon State University Tanguay Lab 120 Hour Post-fertilization zebrafish Assay for Otic Vesicle Malformation (AID 2283639). In short, it runs like this: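 Tropical 5D wild-type zebrafish embryos were exposed statically in sealed, foil-covered plates at 28C until 120 hpf, with 0.64% (vol/vol) DMSO final. Otic vesicle malformation was scored present/absent by brightfield microscopy, with DMSO as baseline.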

A short description of test [9]: Tanguay_ZF_120hpf_PE_legacy: (Legacy) Oregon State University Tanguay Lab 120 Hour Post-fertilization zebrafish Assay for Pericardial Edema (AID 2283640). In short, it runs like this:
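Tropical 5D wild-type zebrafish embryos were exposed statically to 120 hpf at 28C, sealed and foil-covered, in 0.64% DMSO final. Pericardial edema was scored present/absent by brightfield microscopy; dead embryos were not scored.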

Test [10] is described as follows: Tanguay_ZF_120hpf_BRAI_legacy: (Legacy) Oregon State University Tanguay Lab 120 Hour Post-fertilization zebrafish Assay for Brain Malformation (AID 2283641). In outline: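 Tropical 5D wild-type zebrafish embryos were exposed statically in sealed, foil-covered plates at 28C until 120 hpf, with 0.64% (vol/vol) final DMSO. Brain malformation was scored present/absent by brightfield microscopy, relative to DMSO baseline.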

A short description of test [11]: Tanguay_ZF_120hpf_SOMI_legacy: (Legacy) Oregon State University Tanguay Lab 120 Hour Post-fertilization zebrafish Assay for Somite Malformation (AID 2283647). In outline: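 Tropical 5D wild-type zebrafish embryos, dechorionated with pronase at 4 hpf, were placed singly at 6 hpf and statically exposed until 120 hpf at 28C in 0.64% DMSO. Somite malformation was scored present/absent by brightfield microscopy versus DMSO.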

Test [12] in a line: Tanguay_ZF_120hpf_PFIN_legacy: (Legacy) Oregon State University Tanguay Lab 120 Hour Post-fertilization zebrafish Assay for Pectoral Fin Malformation (AID 2283648).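 Also: each larva judged yes or no for fin defect by brightfield with dead larvae skipped.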 In short, it runs like this: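 5D WT zebrafish; pronase dechorionation 4 hpf; 1 embryo/well at 6 hpf; static exposure to 120 hpf, 28C, sealed, foil-covered; final DMSO 0.64% v/v; 5 uM trimethyltin chloride positive control; fin defect scored yes/no.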

Test [13] is described as follows: Tanguay_ZF_120hpf_PIG_legacy: (Legacy) Oregon State University Tanguay Lab 120 Hour Post-fertilization zebrafish Assay for Pigmentation Malformation (AID 2283650). In outline:
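Pronase dechorionation at 4 hpf; embryos plated at 6 hpf, one per well; static exposure, sealed and foil-covered, 28C, to 120 hpf; pigmentation read by brightfield, binary; DMSO 0.64% baseline, 5uM trimethyltin chloride positive control.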

The nature of test [14]: Tanguay_ZF_120hpf_SWIM_legacy: (Legacy) Oregon State University Tanguay Lab 120 Hour Post-fertilization zebrafish Assay for Swim Bladder Malformation (AID 2283654).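 Also: swim bladder malformation in each larva scored yes or no under brightfield.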 In short, it runs like this: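 Embryos lacking chorions were exposed individually and statically to test chemical from 6 to 120 hpf at 28C, with 0.64% DMSO as vehicle. At 120 hpf, swim bladder malformation was recorded as present or absent by brightfield microscopy.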

A short description of test [15]: Tanguay_ZF_120hpf_TRUN_legacy: (Legacy) Oregon State University Tanguay Lab 120 Hour Post-fertilization zebrafish Assay for Truncated Body (AID 2283655). In outline: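 Tropical 5D wild-type embryos, dechorionated with pronase at 4 hpf, were placed singly in wells at 6 hpf and statically exposed at 28C until 120 hpf, final DMSO 0.64%. Truncated body was scored present/absent by brightfield microscopy.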

Read-out in test [16]: kallikrein-3 (KLK3), KLK3 (gene 354)
As to the kind of experiment: LTEA_HepaRG_KLK3: Life Technologies and Expression Analysis (LTEA) Assay for kallikrein-3 (KLK3) using HepaRG (AID 2283652; active = hit-call score of the fitted dose curve at least 0.9, where 1 is the maximum; inactive = score below 0.9). The settings on record: mRNA level, 48 h; actives raise or lower the signal. In short, it runs like this: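 Differentiated human HepaRG cells in serum-free induction medium exposed 48 h in duplicate, eight-point half-log series from 100 uM in 0.5% DMSO. KLK3 mRNA by qRT-PCR, normalised to ACTB, GAPDH, POLR2A; bidirectional fit versus DMSO.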

Read-out in test [17]: solute carrier (SLC22A6), SLC22A6 (gene 9356)
As to the kind of experiment: LTEA_HepaRG_SLC22A6: Life Technologies and Expression Analysis (LTEA) Assay for solute carrier (SLC22A6) using HepaRG (AID 2283653; active = hit-call score of the fitted dose curve at least 0.9, where 1 is the maximum; inactive = score below 0.9). The note with it: mRNA level, 48 h; actives raise or lower the signal. In outline:
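Differentiated human HepaRG cells were exposed for 48 h in serum-free induction medium to eight concentrations (top 100 uM, half-log steps, 0.5% DMSO), in duplicate. SLC22A6 mRNA was quantified by qRT-PCR, normalised to ACTB, GAPDH and POLR2A, and fitted bidirectionally against DMSO.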

Read-out in test [18]: solute carrier (SLC10A1), SLC10A1 (gene 6554)
As to the kind of experiment: LTEA_HepaRG_SLC10A1: Life Technologies and Expression Analysis (LTEA) Assay for solute carrier (SLC10A1) using HepaRG (AID 2283657; active = hit-call score of the fitted dose curve at least 0.9, where 1 is the maximum; inactive = score below 0.9). The note with it: mRNA level, 48 h; actives raise or lower the signal. In short, it runs like this:
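Transcript levels were measured by qRT-PCR after human HepaRG cells received test chemical for 48 hours, up to 100 uM in half-log dilutions. Values come from bidirectional concentration-response fitting relative to 0.5% DMSO vehicle.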

Read-out in test [19]: matrix metalloproteinase-1 (MMP1), MMP1 (gene 4312)
As to the kind of experiment: LTEA_HepaRG_MMP1: Life Technologies and Expression Analysis (LTEA) Assay for matrix metalloproteinase-1 (MMP1) using HepaRG (AID 2283658; active = hit-call score of the fitted dose curve at least 0.9, where 1 is the maximum; inactive = score below 0.9). The note with it: mRNA level, 48 h; actives raise or lower the signal. In outline: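 Differentiated HepaRG cells, plated 48 h then switched to serum-free induction medium, were exposed in duplicate for 48 h to eight half-log concentrations up to 100 uM in 0.5% DMSO; MMP1 mRNA measured by qRT-PCR, normalized to ACTB, GAPDH, POLR2A.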

For test [20], the system named is Thyroperoxidase (TPO), gene 54314. As to the kind of experiment: CCTE_Simmons_AUR_rTPO: CCTE's Amplex UltraRed Assay for Thyroperoxidase (TPO) Inhibition, Simmons Lab (AID 2283662).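 Also: potency for loss of signal meaning inhibition of peroxidase activity.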 In short, it runs like this: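 Rat thyroid microsomes (5 ug protein) were incubated with test compound (8 concentrations, 5 nM–87.5 uM final, 0.5% DMSO), 25 uM Amplex UltraRed and 300 uM H2O2 in 200 mM phosphate buffer for 30 min at 37C in the dark; fluorescence read at 544/590 nm.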

Sequence of Cellular tumor antigen p53 (Homo sapiens) (P04637 whole entry, looked up): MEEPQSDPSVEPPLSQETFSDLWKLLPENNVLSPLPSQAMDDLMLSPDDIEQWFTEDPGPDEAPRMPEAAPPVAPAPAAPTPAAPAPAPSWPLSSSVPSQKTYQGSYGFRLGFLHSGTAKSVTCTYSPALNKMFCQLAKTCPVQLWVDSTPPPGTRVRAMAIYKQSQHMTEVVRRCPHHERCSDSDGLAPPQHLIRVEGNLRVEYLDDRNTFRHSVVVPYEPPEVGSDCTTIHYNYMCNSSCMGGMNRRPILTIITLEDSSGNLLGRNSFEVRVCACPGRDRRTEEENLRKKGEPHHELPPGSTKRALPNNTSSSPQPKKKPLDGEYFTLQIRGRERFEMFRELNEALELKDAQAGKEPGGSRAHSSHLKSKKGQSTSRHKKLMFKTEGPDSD

Consider `O=P1(N(CCCl)CCCl)NCCCO1` (configuration not stated), for which the result in [1], in [2], in test [3], in [4], in test [5] and in test [6] was inactive. In addition, the result in test [7], in test [8], in test [9], in [10], in test [11] and in test [12] was inactive. Further, the call in test [13], in test [14] and in [15] was inactive.
`CO/N=C(/C(=O)OC)c1ccccc1COc1ccccc1C`: in [1], the outcome was inactive.
As to `OCC1CO1` (configuration not stated), the result in test [1], in test [2], in test [3], in test [4], in test [5] and in test [6] was inactive. Moreover, the outcome in test [7], in test [8], in test [9], in [10], in [11] and in test [12] was inactive. In addition, the call in test [13] and in test [15] was inactive.
On to `CCCCOCCOP(=O)(OCCOCCCC)OCCOCCCC`, for which, in [1], the result was inactive.
With `ClC1=C(Cl)C2(Cl)C3C(Cl)C(Cl)CC3C1(Cl)C2(Cl)Cl` (configuration not stated), the AC50 in test [1] was 63.5 µM (active). Also, the outcome in [1], in test [2], in [3], in test [4], in [5] and in test [6] was inactive. For the same molecule, the molecule was called inactive in [7], in [8], in test [9], in test [10], in test [11] and in [13]. The molecule was classed as inactive in test [14].
Consider `O=C(O)C1C(C(=O)O)C2(Cl)C(Cl)=C(Cl)C1(Cl)C2(Cl)Cl` (configuration not stated), for which the result in test [1], in test [2], in test [3], in test [4], in test [5] and in test [6] was inactive. For the same molecule, the call in test [7], in [8], in [9], in test [10], in test [11] and in test [12] was inactive. Moreover, the call in test [13], in [14] and in [15] was inactive.
As to `ClC(Cl)c1ccccc1`, the outcome in test [2], in test [3], in test [4], in test [5], in test [6] and in test [7] was inactive. Also, the molecule was classed as inactive in [8], in test [9], in test [12], in test [13], in test [14] and in test [15].
Take `CC(C)(C)OOC(C)(C)C`: the outcome in test [1], in [2], in test [3], in [4], in [5] and in test [6] was inactive. For the same molecule, the result in test [7], in test [9], in test [10], in test [11], in test [12] and in [13] was inactive. Moreover, the outcome in test [16], in test [17], in test [14], in test [15], in test [18] and in test [19] was inactive.
Regarding `CCOC(=O)c1ccccc1C(=O)OCC`, the outcome in test [1], in test [2], in test [3], in test [4], in test [5] and in test [6] was inactive. The result in test [7], in test [9], in [10], in [11], in test [12] and in test [13] was inactive. Also, the call in [14] and in test [15] was inactive.
`Nc1cc2c3c(c1)C(c1ccccc1)=N[C@@H](NC(=O)c1cccnc1)C(=O)N3CC2`: the molecule was classed as inactive in [2], in test [3], in [6], in test [7], in test [9] and in [11]. For the same molecule, the molecule was classed as inactive in test [12], in test [13], in test [14] and in [15]. The AC50 in [20] was 23.1 µM (active).
Regarding `[N-]=[N+]=[N-]`, the outcome in test [1], in test [2], in [3], in test [4], in [5] and in test [6] was inactive. Also, the result in test [7], in test [8], in test [10], in test [11], in test [12] and in [13] was inactive. Also, the result in [14] was inactive.
Consider `c1ccc2c(c1)Nc1ccccc1S2`, for which the result in test [1], in test [2], in test [3], in [4], in [5] and in [6] was inactive. The molecule was classed as inactive in [7], in test [8], in [9], in test [10], in test [11] and in test [13]. Also, the outcome in test [14] was inactive. Besides, in test [20], the AC50 was 15 µM (active).
`O=c1ssc(Cl)c1Cl`: the result in test [1] was inactive. Also, the AC50 in test [20] is 24.5 µM (active).
Regarding `CC(Cl)(Cl)C(=O)O`, the molecule was called inactive in [2], in test [3], in test [4], in test [5], in [6] and in test [7]. For the same molecule, the call in test [9], in [10], in [11], in test [12], in test [13] and in test [14] was inactive. Besides, the molecule was called inactive in test [15].
